Several values for one entry are separate records, joined by “and”; a condition that tells them apart may be missing. Equal entries are not always repeated. Results filed as inconclusive are left out. Unmarked numbers belong to inactive results. Activity calls are given as the source filed them. Calls follow the shape of the dose curve; as a rule, active = well fitted curve in the direction sought with a large enough effect; inconclusive = small, poorly fitted or top-dose-only effect, or another doubt; inactive = no such curve, though single readings can be large; an effect the other way counts as inactive or inconclusive.

Assay [1] has as its target Cytochrome P450 3A7 (Homo sapiens) (UniProt P24462). Briefly: Cytochrome P450 family 3 subfamily A member 7 (CYP3A7) small molecule antagonists: luciferase biochemical qHTS assay (AID 1963596). Also: % is scaled to controls: 0 for no effect and ±100 for the full control effect; nearly all actives have a fitted effect of over 40% in size. As to conditions: P450-Glo CYP3A7 enzyme luminescence, 1 h; series mostly up to 57.4 µM. A digest of the protocol:
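Biochemical CYP3A7 activity measured with P450-Glo system: luciferin formed from proluciferin substrate in NADPH-driven reaction (1 h, room temperature) after 10 min compound preincubation. Signal in relative luminescence units.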

Assay [2] in a line: Viability qHTS for spleen associated tyrosine kinase inhibitor (SYKi) naive MV4-11 cells (AID 1963823). Also: nearly all actives have a fitted effect of over 40% in size. Also: potency is read from the fitted curve at half-maximal effect. As to conditions: MV4-11 AML viability, CellTiter-Glo luminescence, 72 h; series mostly up to 45 µM. A digest of the protocol: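 Read-out: CellTiter-Glo luminescence. Exposure: 72 hr, 37 C, 5% CO2, 95% humidity. Cells: MV4-11 without SYK inhibitor history, 500/well, qHTS format.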
(In general: qHTS replaces the single test concentration by a dilution series.)

The nature of assay [3]: Viability qHTS for spleen associated tyrosine kinase inhibitor (SYKi) drug resistant MV4-11 cells (AID 1963824). Also: nearly all actives have a fitted effect of over 35% in size. Also: potency is read from the fitted curve at half-maximal effect. The conditions noted are these: SYKi-resistant MV4-11 viability, CellTiter-Glo, 72 h; series mostly up to 45 µM. A digest of the protocol: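 SYK-inhibitor-resistant MV4-11 AML cells were seeded at 500 per well onto compound and cultured 72 hours (37 °C, 5% CO2). CellTiter-Glo was then added, and after 10 min at room temperature, luminescence gave viability.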

Assay [4] can be described thus: Cellular viability qHTS for adrenocortical cancer (ACC) cell line SW-13 (AID 1963989). Also: nearly all actives have a fitted effect of over 65% in size. Also: potency is read from the fitted curve at half-maximal effect.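 As to activity (max response): cells grown in serum-free medium with ITS supplement; % is scaled to controls: 0 for no effect and ±100 for the full control effect.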 As to conditions: SW-13 ACC cells viability, CellTiter-Glo, 48 h; activity (max response): active compounds read low. A digest of the protocol:
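Compound titrations (up to 46 uM final, in DMSO) were applied to SW-13 cells for 48 h at 37C/5% CO2. Reading used CellTiter-Glo after 20 min at room temperature; fitted curves yielded IC50 and efficacy.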

Assay [5] in a line: Cellular viability qHTS for adrenocortical cancer (ACC) cell line NCI-H295R (AID 1963990). Also: nearly all actives have a fitted effect of over 60% in size. Also: potency is read from the fitted curve at half-maximal effect.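 As to activity change, negative = viability loss: 0% = DMSO only wells and -100% = full killing with cytotoxic reference compound.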 The conditions noted are these: CellTiter-Glo ATP luminescence, 48 h; series mostly up to 46.1 µM. A digest of the protocol:
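Readout: CellTiter-Glo luminescence, 20 min RT. Exposure: 48 h, 37C/5% CO2. Cells: NCI-H295R, ITS-DMEM serum-free. Range: up to 46 uM. Analysis: 4PL fit, IC50 plus efficacy.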

Chain of Cytochrome P450 3A7 (Homo sapiens) (P24462 whole entry, looked up): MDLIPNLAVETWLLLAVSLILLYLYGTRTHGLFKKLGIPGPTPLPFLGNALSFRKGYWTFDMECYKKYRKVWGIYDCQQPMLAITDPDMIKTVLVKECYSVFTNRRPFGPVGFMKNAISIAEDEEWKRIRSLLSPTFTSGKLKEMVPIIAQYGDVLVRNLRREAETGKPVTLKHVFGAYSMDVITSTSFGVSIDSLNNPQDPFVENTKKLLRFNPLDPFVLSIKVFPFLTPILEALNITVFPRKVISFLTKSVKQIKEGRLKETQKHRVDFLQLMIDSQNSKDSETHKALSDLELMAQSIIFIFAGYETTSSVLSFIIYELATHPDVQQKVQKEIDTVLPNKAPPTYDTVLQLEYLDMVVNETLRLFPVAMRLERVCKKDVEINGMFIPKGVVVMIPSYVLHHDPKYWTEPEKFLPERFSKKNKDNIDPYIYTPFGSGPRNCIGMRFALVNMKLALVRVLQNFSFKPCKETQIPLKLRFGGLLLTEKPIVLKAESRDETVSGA

Consider `O=C(O)c1ccccc1S`, for which the Potency result in assay [1], in assay [2], in assay [3] and in assay [5] was “inactive” each time. The activity (max response) in assay [4] was 5.53%.

Consider `O=C(O)/C=C/c1ccc(Cn2ccnc2)cc1`, for which the Potency entry in assay [1], in assay [2], in assay [3] and in assay [5] was “inactive” each time. For the same compound, in assay [4], the activity (max response) was 7.34% and 4.34%.

On to `CCCC(=O)Nc1ccc(OCC(O)CNC(C)C)c(C(C)=O)c1` (stereo not given), for which the Potency result in assay [1], in assay [2], in assay [3] and in assay [5] was “inactive” throughout. Besides, in assay [4], the activity (max response) is 0.0374%.

As for `CCC(C(=O)NC(=O)NC(C)=O)c1ccccc1` (stereo not given), the Potency result in assay [1], in assay [2], in assay [3] and in assay [5] was “inactive” in each case. Also, the activity (max response) in assay [4] is -1.46%.

Consider `O=C(NCN1CCOCC1)c1cnccn1`, for which the Potency result in assay [1], in assay [2], in assay [3] and in assay [5] was “inactive” in each case. For the same compound, in assay [4], the activity (max response) is -5.4%.

Take `O=S(=O)(O)c1ccc(O)cc1`: the Potency entry in assay [1], in assay [2], in assay [3] and in assay [5] was “inactive” each time. Further, the activity (max response) in assay [4] is 11.9%.

On to `COc1ccc(OC)c(C(O)CNC(=O)CN)c1` (stereo not given), for which the Potency entry in assay [1], in assay [2], in assay [3] and in assay [5] was “inactive” throughout. Further, the activity (max response) in assay [4] was 12.3%.

On to `NC(N)=NCCC[C@H](N)C(=O)O`, for which, in assay [1], the activity change, negative = inhibition is 2.52% [at 4.83 µM]. The viability (% of control) in assay [2] was 90.4% [at 4.97 µM]. For the same compound, the viability, % of control in assay [3] is 98.3% [at 4.97 µM]. Besides, the activity (max response) in assay [4] was -3.82%. In assay [5], the activity change, negative = viability loss was -23.9% [at 3.81 µM].

As to `CC(=O)Nc1ccn(C2COC(COC(=O)c3ccccc3)O2)c(=O)n1` (stereo not given), the Potency entry in assay [1] and in assay [5] was “inactive” in each case. The figures for the Potency in assay [2] and in assay [3] were 2.31 µM (active) and 1.64 µM (active), respectively. Besides, the activity (max response) in assay [4] is -9.44%.

Turning to `NC(=O)c1ncn([C@@H]2O[C@H](CO)[C@@H](O)[C@H]2O)c1N`, the Potency entry in assay [1], in assay [2], in assay [3] and in assay [5] was “inactive” throughout. Moreover, the activity (max response) in assay [4] was 3.4% and 2.54%.

For the compound `CO[C@@]1(NC(=O)CSC[C@@H](N)C(=O)O)C(=O)N2C(C(=O)O)=C(CSc3nnnn3C)CS[C@@H]21`, the Potency entry in assay [1], in assay [2], in assay [3] and in assay [5] was “inactive” each time. Moreover, in assay [4], the activity (max response) was -7.39%.

In the case of `CN1C(=O)CC[C@H]1c1cccnc1`, the Potency entry in assay [1], in assay [2], in assay [3] and in assay [5] was “inactive” throughout. Further, the activity (max response) in assay [4] was 2.26%.

Regarding `CCCN(CCC)S(=O)(=O)c1ccc(C(=O)O)cc1`, the Potency entry in assay [1], in assay [2], in assay [3] and in assay [5] was “inactive” throughout. In addition, the activity (max response) in assay [4] is 9.34%.

For `OC[C@@H](O)[C@@H](O[C@@H]1O[C@H](CO)[C@H](O)[C@H](O)[C@H]1O)[C@H](O)[C@@H](O)CO`, the Potency entry in assay [1], in assay [2], in assay [3] and in assay [5] was “inactive” in each case. In assay [4], the activity (max response) is 1.27%.

For `Cc1c(C(=O)NCCO)[n+](=O)c2ccccc2n1[O-]`, the Potency entry in assay [1], in assay [2], in assay [3] and in assay [5] was “inactive” in each case. Further, the activity (max response) in assay [4] was 7.59%.

On to `CCCCCCCCCCOc1cc2c(=O)c(C(=O)OCC)c[nH]c2cc1OCC`, for which, in assay [1], the activity change, negative = inhibition was 9.06% [at 4.83 µM]. The viability (% of control) in assay [2] is 102% [at 4.97 µM]. The viability, % of control in assay [3] was 107% [at 4.97 µM]. Further, in assay [4], the activity (max response) is 0.0943%. Also, in assay [5], the activity change, negative = viability loss was -5.4% [at 3.81 µM].

On to `CC1(C)OC(=O)NC1=O`, for which the Potency entry in assay [1], in assay [2], in assay [3] and in assay [5] was “inactive” each time. Besides, the activity (max response) in assay [4] was 15.1%.

Turning to `OC[C@@H](O)[C@@H](O)[C@H](O)[C@H](O)CO`, the Potency entry in assay [1], in assay [2], in assay [3] and in assay [5] was “inactive” each time. The activity (max response) in assay [4] was -5.63%.

On to `O=C(O)c1ccccc1-c1ccc(C(F)(F)F)cc1`, for which the Potency entry in assay [1], in assay [2], in assay [3] and in assay [5] was “inactive” throughout. In addition, the activity (max response) in assay [4] was 8.51%.

For `CCn1cc(C(=O)O)c(=O)c2cc3c(cc21)OCO3`, the Potency entry in assay [1], in assay [2], in assay [3] and in assay [5] was “inactive” throughout. In addition, the activity (max response) in assay [4] was -2.41%.

Regarding `CC(=O)O[C@@H]1CC2C3CCc4cc(OC(=O)c5ccccc5)ccc4C3CCC2(C)[C@H]1OC(C)=O` (stereo not given in full), the Potency result in assay [1], in assay [2], in assay [3] and in assay [5] was “inactive” each time. Further, the activity (max response) in assay [4] was 3.65%.

Turning to `Cc1cc(-c2cc(OC(=O)c3ccccc3)ccc2Cl)cc2nnc(Nc3ccc(OCCN4CCCC4)cc3)nc12`, the Potency entry in assay [1] and in assay [5] was “inactive” in each case. Besides, the Potency in assay [2] is 2 µM (active); in assay [3], 1.59 µM (active). Also, the activity (max response) in assay [4] is 9.34%.

With `CC[C@H](C)[C@H](N)C(=O)O`, the Potency entry in assay [1], in assay [2], in assay [3] and in assay [5] was “inactive” throughout. For the same compound, the activity (max response) in assay [4] was 4.01%.

For the compound `CNCc1ccc(C)c(NC(=O)c2ccc(Nc3nc(-c4ccccc4)c4ccccc4n3)cc2)c1`, the Potency result in assay [1] was “inactive”. Further, the Potency in assay [2] was 7.42 µM (active); in assay [3], 7.42 µM (active); in assay [4] it was 28.2 µM (active); in assay [5], 6.31 µM (active).

Regarding `CC(C)(C)NCC(O)COc1cccc2c1C[C@H](O)[C@H](O)C2` (stereo not given in full), the Potency result in assay [1], in assay [2], in assay [3] and in assay [5] was “inactive” each time. For the same compound, the activity (max response) in assay [4] was 9.63%.

`CO[C@]1(NC(=O)CSC(F)F)C(=O)N2C(C(=O)O)=C(CSc3nnnn3CCO)CO[C@H]21`: the Potency result in assay [1], in assay [2] and in assay [5] was “inactive” each time. The Potency in assay [3] was 5.8 µM (active). For the same compound, the activity (max response) in assay [4] was -9.56%.

As for `CN=C(NC#N)Nc1ccc(C2=NNC(=O)CC2C)cc1` (stereo not given), the Potency result in assay [1], in assay [2], in assay [3] and in assay [5] was “inactive” each time. For the same compound, the activity (max response) in assay [4] is -6.43%.

`CC(C)CCCC(C)CCCC(C)CCCCC(C)CCCC(C)CCCC(C)C` (stereo not given): the Potency result in assay [1], in assay [2], in assay [3] and in assay [5] was “inactive” throughout. The activity (max response) in assay [4] was 6.76%.

For `CCN1CCCC1CN` (stereo not given), the Potency entry in assay [1], in assay [2], in assay [3] and in assay [5] was “inactive” in each case. Also, in assay [4], the activity (max response) is -2.8%.

The values above are taken from PubChem BioAssay (NCATS).
